# GDH-TPI counter-1: GDH-TPI coupling enzyme inhibitors, primary screen, artefact control for M. tuberculosis FBA inhibitor project, biochemical, absorbance, full deck; GDH-TPI coupled enzyme counterscreen, NADH absorbance; inhibition, % at 4.8 µM; actives 1.2% (n = 360,000); AID 588335, 2011; in the data active = inhibition above about 30%;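 note: 0% = DMSO wells and 100% = wells lacking the enzyme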
# RecA intein inh: Mtb RecA intein splicing inhibitors, primary screen, biochemical, fluorescence, HTS; cell-free RecA intein splicing; inhibition, % (test concentration not listed); actives 0.75% (n = 290,000); AID 2221, 2009; in the data active = inhibition above about 30%;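 note: 0% = vehicle wells and 100% = reference inhibitor control wells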
# FBA Mtb inh: Mtb FBA enzyme inhibitors, primary screen, biochemical, fluorescence, strain H37Rv | Fructose-bisphosphate aldolase (Mycobacterium tuberculosis (strain ATCC 25618 / H37Rv)), … | AID 588726, 2011 | purified M. tuberculosis FBA, fluorescence read-out | actives 2.3% (n = 360,000) | inhibition, % at 1 µM;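 note: 0% = vehicle and 100% = reference inhibitor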
# Target sequence (P9WQA3 whole entry, looked up): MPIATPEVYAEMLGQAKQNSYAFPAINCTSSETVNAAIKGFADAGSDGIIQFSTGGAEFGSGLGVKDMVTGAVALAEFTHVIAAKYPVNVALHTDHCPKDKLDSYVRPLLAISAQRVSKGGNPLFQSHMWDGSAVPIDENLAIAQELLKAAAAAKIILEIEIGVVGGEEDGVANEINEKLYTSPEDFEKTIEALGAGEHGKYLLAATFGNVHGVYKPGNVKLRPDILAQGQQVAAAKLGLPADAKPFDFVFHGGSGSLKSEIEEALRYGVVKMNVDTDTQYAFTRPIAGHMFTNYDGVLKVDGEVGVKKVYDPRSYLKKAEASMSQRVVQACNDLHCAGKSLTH
# BJeLR viability: MLPCN primary cell-based screen for lethality selective to Ras in HRASV12 cells. BJeLR (HRASV12) viability, CellTiter-Glo ATP luminescence, 48 h. inhibition, % (test concentration not listed). actives 0.17% (n = 300,000); in the data active = inhibition above about 50%
# PrPC surface inh: inhibitors of human cell surface prion protein PrPC, primary screen, cell-based, TR-FRET. inhibition, % at 13.8 µM. actives 0.43% (n = 370,000). TR-FRET read-out. Major prion protein (Homo sapiens), P04156; in the data active = inhibition above about 24%; note: 0% = median of the test wells and 100% = reference compound wells
# Mtb FBA inh conf: M. tuberculosis aldolase blockers, biochemical, fluorescence, strain H37Rv, confirmation. shares compounds with FBA Mtb inh. purified M. tuberculosis FBA, fluorescence read-out. inhibition, % at 1 µM. actives 78% (n = 5,600);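 note: 0% = vehicle wells and 100% = reference inhibitor wells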
# GDH-TPI counter-2: GDH-TPI coupling enzyme inhibitors, artefact control for M. tuberculosis FBA inhibitor project, biochemical, fluorescence, high throughput; shares compounds with FBA Mtb inh; GDH-TPI coupled enzyme counterscreen; inhibition, % at 1 µM; actives 81% (n = 5,600); AID 652141, 2013; in the data active = inhibition above about 10%
# Starred values were filed as active, the others as inactive; i = inactive; / = no result given; + = active, no number. Compounds with a hit are over-represented: about 4.2% of the library has one in this group of screens. Cut-off read from the data, not from the text of the source, unless noted: active = inhibition above about 27%; inactive = the rest.
SMILES,GDH-TPI counter-1,RecA intein inh,FBA Mtb inh,BJeLR viability,PrPC surface inh,Mtb FBA inh conf,GDH-TPI counter-2
CCCCNC(=O)N(O)C1N(/N=C/c2cccs2)C(=S)SC1(C)C (stereo unspecified),22,-15,-4,-9,-1,/,/
O=C(C1CCCN1S(=O)(=O)c1ccccc1[N+](=O)[O-])N1CCN(c2ccccc2)CC1 (stereo unspecified),/,/,/,/,-12,/,/
Nn1c(SCc2ccc([N+](=O)[O-])cc2)nnc1-c1cc(-c2ccccc2)n[nH]1,/,/,/,/,1,/,/
CCN(CC)C(=O)O[C@H]1CC[C@@]23CCCN2C(=O)CCC[C@H]3C1,/,/,/,/,-2,/,/
Cc1cc(=O)oc2c3c4c(cc12)OCCN4CCC3,6,i,76*,-17,-24,66*,66*
CC(C)=CCOc1ccc2c(C)c(CCC(=O)N3C[C@H]4C[C@@H](C3)c3cccc(=O)n3C4)c(=O)oc2c1C,10,/,82*,/,-3,102*,92*
CC(C)(C)C(=O)OCC12CCC(O1)C1(C)C(=O)OCC21 (stereo unspecified),0,-1,47*,-14,-6,-6,-4
Cc1cc(N2CCC(N(C)C3CCCC3)CC2)nc2cc(O)ccc12,15,-46,28*,19,-1,91*,73*
O=C1c2ccc3c4c(ccc(c24)C(=O)N1c1ccc2ccccc2c1)CC3,-7,1,3,4,1,/,/
CC(=O)NC1CCCCN(C(C)C)C1=O (stereo unspecified),/,/,/,/,-2,/,/
CCOC(=O)N1CCC(Nc2c(-c3ccccc3)c(=O)c2=O)CC1,11,1,-3,-12,-8,/,/
CC(C)(C)c1ccc(-c2nnc3n2N=C(c2ccc(Cl)cc2)CS3)cc1,/,/,/,/,-6,/,/
Cc1cccc(-n2c(=O)[nH]c3c(C(N)=O)nc(CC(C)C)nc32)c1,9,-3,46*,0,3,94*,76*
COCCNC(=O)c1cn(CCOC)c(=O)c2c1c1ccccc1n2C,14,0,27*,-4,-3,134*,104*
O=C(O)c1sc2cc(C(F)(F)F)cnc2c1-c1cccs1,9,-7,30*,1,2,+,+
Cc1cc(C(=O)COC(=O)c2nccnc2N)c(C)n1C,8,0,62*,-3,-6,2,6
O=C1c2cccc3cccc(c23)C(=O)N1CC1CCCO1 (stereo unspecified),10,2,31*,-5,-26,52*,28*
O=c1oc(Nc2cccc(Cl)c2)nc2ccccc12,-6,0,48*,4,-9,34*,18*
Cc1cc2nn(-c3ccc(F)cc3)nc2cc1N,46*,-33,54*,2,5,179*,136*
COCCN1C=C(C(=O)OC)C(c2ccc(OC)c(OC)c2)C(C(=O)OC)=C1,10,3,29*,5,-4,135*,98*
Cc1ccc2cc3cc(C(=O)NCCCN4CC(C)CC(C)C4)oc3nc2c1 (stereo unspecified),14,-7,85*,-9,-32,56*,36*
O=C(COC(=O)c1cccc(Cl)c1)NC1CCS(=O)(=O)C1 (stereo unspecified),7,/,3,/,-3,/,/
C#CCNC(=O)C[C@H]1C[C@@]2(C(=O)OC)C(=C[C@H](C(C)(C)C)O[C@@H]2C)N(Cc2ccc(Cl)cc2Cl)C1=O,/,/,/,/,-1,/,/
COc1ccc(C(=O)CNC2=NCCC2)cc1,9,-2,-1,3,6,/,/
Cc1cc2c(NC(=O)Nc3ccccc3)cccc2nn1,-3,4,-1,-5,-14,/,/
SMILES,GDH-TPI counter-1,RecA intein inh,FBA Mtb inh,BJeLR viability,PrPC surface inh,Mtb FBA inh conf,GDH-TPI counter-2
CCCc1cc(=O)oc2cc(C)cc(OCC(=O)O)c12,17,-4,97*,-2,-2,144*,109*
COCCCn1cnc2c(c1=O)c1nc3ccccc3nc1n2-c1ccc(C)cc1,14,0,-1,-1,-14,/,/
CN(C(=O)C=Cc1ccco1)c1ccccc1,9,/,-3,/,-4,/,/
CCOC(=O)C1CCN(C(=O)c2cc3cc4ccc(OC)cc4nc3o2)CC1,24,-7,106*,-2,-11,25,17*
COCCNc1nc(Oc2ccccc2)c2sccc2n1,9,/,8,/,3,/,/
Cc1ccc2nc(-c3sc4nc(C)cc(C)c4c3N)[nH]c2c1,9,-22,30*,-5,-2,112*,82*
c1ccc2c(c1)OCCc1c-2[nH]c2ccccc12,-4,6,47*,10,2,75*,55*
N#C/C(=C\c1ccc([N+](=O)[O-])o1)c1nc2ccccc2[nH]1,/,11,/,44,-4,/,/
CCCCNC(=O)C[C@H]1C[C@@]2(C(=O)OC)C(=C[C@H](COCc3ccccc3)O[C@@H]2C)N(CCc2ccc(OC)c(OC)c2)C1=O,/,/,/,/,-3,/,/
O=c1[nH]nc(-c2cc(-c3ccccc3)nc3ccccc23)o1,29,/,65*,/,-18,122*,94*
O=C(/C=C/c1ccco1)NCC(=O)N/N=C/c1ccccc1[N+](=O)[O-],18,-2,-4,-4,-21,/,/
Cn1c(=O)c(-c2ccccc2)nc2ccccc21,10,0,44*,1,-16,59*,39*
C/C(=N\O)c1ccc2c3ccccc3n(C)c2c1,5,1,44*,14,11,+,169*
CSc1ncccc1C(=O)Nc1ccc(OC(F)(F)F)cc1,1,1,44*,-4,8,33*,34*
CCN1CCSc2ccc(C(=O)NCc3cccc(Br)c3)cc21,6,-15,40*,1,3,107*,82*
CC(C)CN1C(=O)C[C@@]2(C(=O)N(C)c3ccc(NC(=O)C(F)(F)F)cc32)C1c1ccccc1 (stereo partly specified),/,/,/,/,-1,/,/
O=C(Nc1ccc2c(c1)C(=O)NC2=O)c1ccccc1Cl,12,1,30*,-5,-5,7,-2
Cc1c(Cc2ccccc2)c(=O)oc2cc(OCC(=O)c3ccccc3)ccc12,-3,-2,11,-23,7,/,/
COc1ccc(CN2C(=O)CCCC2(C)c2nnnn2-c2ccc3c(c2)OCCO3)cc1 (stereo unspecified),/,/,/,/,-2,/,/
CC(=O)c1ccc2c(c1)OCO2,3,1,1,4,4,/,/

# Bioassay records deposited in PubChem BioAssay by several laboratories.
